Screen size: about 300,000 compounds; about 3,200 (1.1%) were called active. No stated cut-off is given here; in the data, active means inhibition above about 75%; inconclusive means no clear call, values can overlap the other calls; inactive means below that; tested in HMLE shEcad cells. The sample as a whole holds a higher share of actives than the screen did.

The nature of this experiment: cancer stem cell viability inhibitors, primary screen, luminescence (AID 2717). As to conditions: cancer stem cell-like cells viability, at 7.5 µM, active compounds read high.
As to `O=S(=O)(Nc1ncnc2sccc12)c1cccc(F)c1`, the inhibition (usually the relative decrease from the control value, in per cent) is -7.13% (inactive).

Regarding `CCCc1cc(-c2nc(-c3ccc(C)cc3)cs2)ccn1`, the inhibition was 101% (active).

As to `CN(Cc1ccccc1)C(=O)COC(=O)/C=C/c1ccc2c(c1)OCO2`, the inhibition was -12% (inactive).

Regarding `COc1ccc(/C=C/C(=O)Nc2cccnc2)cc1OC`, the inhibition is 4.4% (inactive).

For `O=Cc1cn(Cc2ccccc2)nc1-c1cccnc1`, the inhibition was -1.18% (inactive).

As to `COc1cc(/C=N/O)cc(Br)c1OS(=O)(=O)c1ccc(C)cc1`, the inhibition is -11.5% (inactive).

`C/C(=N\NC(=S)NC(C)C)c1ccc(C(C)(C)C)cc1`: the inhibition was 77.5% (active).

In the case of `COc1cc(OC)cc(C(=O)N[C@H](C(=O)NNC(=O)c2ccc(Br)cc2)C(C)C)c1`, the inhibition was -10.3% (inactive).

Take `COc1cc(/C=C/C(=O)OCC(=O)NC2CC2)cc(OC)c1OC`: the inhibition is 1.1% (inactive).

As for `O=C(Nc1ccn(Cc2ccccc2F)n1)c1ccc(COc2ccc(Cl)cc2Cl)o1`, the inhibition is 80.3% (active).

For `CC(=O)Nc1ccc(/C=C/C(=O)c2ccccc2)cc1`, the inhibition was 2.62% (inactive).

In the case of `O=C(CC(O)(C(F)(F)F)C(F)(F)F)Nc1ccc(Cl)c(Cl)c1`, the inhibition is 98.6% (active).

As for `c1ccc(-c2ccc(OCCN3CCOCC3)cc2)cc1`, the inhibition is 5.72% (inactive).

For the compound `CC(C)c1ccc(Cc2nnc(NCCCO)[nH]c2=O)cc1`, the inhibition was 13.6% (inactive).

With `COc1ccccc1NS(=O)(=O)c1ccc(C)c(C(=O)NNC(=O)c2csc(N3CCOCC3)n2)c1`, the inhibition is -11.7% (inactive).

On to `CSc1nc2ccc(NC(=O)c3c(F)cccc3F)cc2s1`, for which the inhibition is 4.73% (inactive).

With `O=C(Cn1cnc2ccccc2c1=O)NNC(=O)c1ccccc1F`, the inhibition was -14% (inactive).

On to `Cc1ccc(S(=O)(=O)NCC(=O)NNC(=O)c2ccc(Br)cc2)cc1C`, for which the inhibition is 1.69% (inactive).

Take `O=C(NCCc1ccco1)c1ccc(OCc2cn3ccccc3n2)cc1`: the inhibition is -8.4% (inactive).

For the compound `O=C(COC(=O)c1cccnc1Cl)Nc1ccc(S(=O)(=O)N2CCOCC2)cc1`, the inhibition was 1.63% (inactive).

Regarding `COc1ccc(S(=O)(=O)N2CCN(c3cnccn3)CC2)cc1`, the inhibition is 7% (inactive).

Turning to `CC1=NN(c2ccccc2)C(=O)C1C(=O)c1ccc([N+](=O)[O-])cc1` (centres undefined), the inhibition was -1.87% (inactive).

Take `Cn1c(N)c(C(=O)COC(=O)c2cccc(S(=O)(=O)N3CCOCC3)c2)c(=O)n(C)c1=O`: the inhibition is 8.64% (inactive).

Take `CCCNC(=O)c1c(N)n(-c2ccc(S(N)(=O)=O)cc2)c2nc3ccccc3nc12`: the inhibition is 0.593% (inactive).

For `O=C(Nc1cccc(C(F)(F)F)c1)c1ccc(N2CCNCC2)c([N+](=O)[O-])c1`, the inhibition is -16.4% (inactive).

As to `CC1Sc2ccc(C(=O)NCc3ccccc3Cl)cc2NC1=O` (centres undefined), the inhibition was -22.7% (inactive).

On to `CC(=O)C(CC(=O)N1CCCC1)C(=O)Nc1ccc(Cl)cc1` (centres undefined), for which the inhibition was -5.74% (inactive).

In the case of `O=C(OCC(=O)N1CCCCCC1)c1ccc(Cl)nc1`, the inhibition was 15.6% (inactive).

For `CC(OC(=O)c1ccc([N+](=O)[O-])cc1)C(=O)NCC1CCCCC1` (centres undefined), the inhibition is -10.2% (inactive).

As to `Cc1cccc(N2CCN(C(=O)c3cccc(N4C(=O)C5C6C=CC(C6)C5C4=O)c3)CC2)c1C` (centres undefined), the inhibition is 26.5% (inactive).

On to `C=CC[C@@H](CC(=O)N[C@@H](CO)Cc1ccccc1)C(=O)N[C@H](COC(=O)[C@H](CC=C)CC(=O)OC(C)(C)C)Cc1ccccc1`, for which the inhibition was -16.7% (inactive).

As to `C=CCCC(=O)Nc1nc(C)c(-c2csc(Nc3ccc(Cl)cc3)n2)s1`, the inhibition is 99% (active).

`Cc1cccc(-c2oc3ccc(-c4ccc5c(c4)OCO5)cc3c2C#Cc2cncn2C)c1`: the inhibition was 94.9% (active).

`C[C@H]1CN([C@@H](C)CO)C(=O)Cc2cc(NC(=O)Cc3ccccc3)ccc2O[C@H]1CN(C)S(=O)(=O)c1cccs1`: the inhibition is -17% (inactive).

For `Oc1ccccc1N1CCN(c2ncnc3sc(-c4ccccc4)cc23)CC1`, the inhibition is 80.7% (active).

For the compound `COc1cccc(CNC(C)C(=O)Nc2ccc(S(=O)(=O)N3CCCC3)cc2)c1` (centres undefined), the inhibition is 10.7% (inactive).

For the compound `Cc1ccc(C(=O)Nc2ccc3c(c2)OCCO3)cc1S(=O)(=O)N1CCOCC1`, the inhibition is -3.87% (inactive).

As for `COc1ccc(NC(=O)c2cc(-c3ccc(C)cc3)on2)cc1`, the inhibition is 11.2% (inactive).

Consider `COc1ccc(C(=O)C(C)OC(=O)c2cccc(S(=O)(=O)Nc3c(C)n(C)n(-c4ccccc4)c3=O)c2)cc1` (centres undefined), for which the inhibition is -12.3% (inactive).

Take `CCN(C(=O)COC(=O)CCC(=O)c1cccs1)C1CCCCC1`: the inhibition is -3.12% (inactive).

For the compound `CCN(CC)c1ccc(/C=N/NC(=O)c2cnccn2)c(O)c1`, the inhibition is 102% (active).

For `CN1CCN(C2Cc3ccc(Cl)cc3Sc3ccc(F)cc32)CC1` (centres undefined), the inhibition was 101% (active).

As for `COc1ccc(/C=C/c2nnc(NC(=O)C(C)C)s2)cc1`, the inhibition is -1.02% (inactive).

Turning to `CCN1C(=O)/C(=C\N2CCN(c3cccc(Cl)c3)CC2)SC1=S`, the inhibition was 100% (active).

Regarding `COC(=O)c1ccccc1Sc1c(/C=N/OCc2ccc(Cl)cc2)c(C(F)(F)F)nn1C`, the inhibition was 17.8% (inactive).

Turning to `Cc1nn(-c2ccccc2)nc1C(=O)OCC(=O)N1CCCCC1C` (centres undefined), the inhibition is 3.22% (inactive).

Turning to `O=C(Oc1ccc(Br)cc1)c1cccnc1`, the inhibition was 4.5% (inactive).

Consider `N#CCCN(C(=O)COC(=O)c1ccc2c(c1)OCCO2)c1ccccc1`, for which the inhibition is -4.1% (inactive).

For `O=C(O)CCn1cc(/C=C/C(=O)c2ccc(Cl)cc2)c(-c2cccc(Br)c2)n1`, the inhibition was 78.2% (active).

Regarding `Oc1ccc(N2CCN(C(=S)NCc3ccccc3)CC2)cc1`, the inhibition is 76.5% (active).

On to `O=C(Nc1ncc([N+](=O)[O-])s1)C1COc2ccccc2O1` (centres undefined), for which the inhibition is 54.2% (inactive).

Take `O=C(CN1C(=O)c2ccccc2C1=O)NCc1ccc(C(=O)O)cc1`: the inhibition is 12.4% (inactive).

Consider `COc1ccc(CCNC(=O)CSc2nc3[nH]ncc3c(=O)n2-c2cccc(C(F)(F)F)c2)cc1OC`, for which the inhibition is -2.41% (inactive).

Turning to `CNC(=O)C(=O)N/N=C/c1ccccn1`, the inhibition is -9.33% (inactive).

In the case of `CCCCn1c(CCCNC(=O)CC)nc2ccccc21`, the inhibition was -2.03% (inactive).

With `O=C(OCC(=O)c1cccs1)C1=COCCO1`, the inhibition is -0.0949% (inactive).

Take `CCOC(=O)[C@H]1[C@H]2COc3ccc(Cl)cc3[C@@H]2N2C(=O)c3cc(C)ccc3NC(=O)[C@@]12C`: the inhibition is -10.6% (inactive).

With `COc1ccc(-c2csc(-c3cccs3)n2)cc1OC`, the inhibition was 11.3% (inactive).

Regarding `COc1ccccc1-c1sc2ccccc2c1-c1ccc(C(C)=O)cc1`, the inhibition was 29.6% (inactive).

Source of the values: PubChem BioAssay AID2717 (Broad Institute, 2010).
